# Assay outcomes as filed in PubChem BioAssay.
# PLK1 PBD inh: PLK1 (human) polo-box domain binding inhibition; 360,000 tested, 2.8% active; Potency, µM, for inactives: max response, negative = inhibition, actives largely listed as inhibitors; P53350; Plk1 PBD binding of FITC phosphopeptide, fluorescence polarization; further: series mostly up to about 57 µM; nearly all actives have a fitted effect of over 65% in size
# Target sequence (P53350 whole entry, looked up, the tested form may be a part): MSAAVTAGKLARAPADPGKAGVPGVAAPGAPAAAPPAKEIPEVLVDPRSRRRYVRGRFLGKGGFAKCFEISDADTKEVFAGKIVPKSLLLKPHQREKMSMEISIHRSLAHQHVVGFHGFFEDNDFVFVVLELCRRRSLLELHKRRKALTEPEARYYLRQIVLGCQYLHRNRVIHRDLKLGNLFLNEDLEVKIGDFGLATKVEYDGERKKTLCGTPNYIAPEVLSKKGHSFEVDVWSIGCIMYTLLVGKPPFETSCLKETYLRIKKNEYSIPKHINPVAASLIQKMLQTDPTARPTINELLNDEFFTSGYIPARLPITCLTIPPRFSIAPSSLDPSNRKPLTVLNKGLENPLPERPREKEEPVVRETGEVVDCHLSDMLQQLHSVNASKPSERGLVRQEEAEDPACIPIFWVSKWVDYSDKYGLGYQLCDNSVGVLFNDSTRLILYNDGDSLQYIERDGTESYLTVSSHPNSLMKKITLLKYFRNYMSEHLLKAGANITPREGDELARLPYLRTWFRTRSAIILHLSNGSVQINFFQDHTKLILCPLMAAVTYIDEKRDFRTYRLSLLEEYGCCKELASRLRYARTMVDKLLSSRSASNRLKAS
# VDR inhibitor: blocks the human vitamin D receptor; AID 504847; P11473; VDR-SRC2-3 peptide fluorescence polarization, 2 h; 400,000 tested, 0.93% active; Potency, µM, for the others: max response, negative = inhibition, hits mostly inhibitors
#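 Measured by FP: displacement of SRC2-3 coactivator peptide from VDR by library compounds, following a two-hour ambient incubation.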
# Tau fluor counter: counter-screen for tau fibril formation inhibitors. tau K18 P301L Alexa594 fluorescence, heparin fibrillization. Potency, µM (doses to about 57.7 µM), inactives show at the top dose activity change, negative = decrease. 280,000 tested, 0.93% active. AID 1463; further: nearly all actives have a fitted effect of over 55% in size
#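 Human K18 P301L tau (15 uM unlabeled plus 0.24 uM Alexa 594-labeled, final) in 100 mM sodium acetate pH 7 was mixed with compound and 20 uM heparin and incubated 6 hr at 37 C.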
# Sfp inh: Sfp phosphopantetheinyl transferase inhibition. Q9F4F7. Biochemical Sfp PPTase activity, qHTS. Potency, µM, for the others: largest response in the series, negative = inhibition, hits mostly inhibitors. 310,000 tested, 3.5% active. AID 1490;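 further: the enzyme is Sfp with the accession as filed and its product quenches rhodamine fluorescence; 0% = enzyme reaction without inhibitor and -100% = no enzyme wells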
#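 After 15 min at room temperature with compound, 15 nM Sfp received 5 uM rhodamine-CoA plus 12.5 uM BHQ-2-ybbR (50 mM Hepes pH 7.6, 10 mM MgCl2). Rate came from the fluorescence difference over 30 min, ex 525/em 598 nm.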
# Tau fibril FP: tau fibrillization inhibition (FP). P10636. K18 P301L tau heparin fibrillization, Alexa594 FP, 6 h. Potency, µM (doses to about 57.7 µM), inactives show at the highest dose activity, negative = inhibition, usual class: inhibitors. 280,000 tested, 0.39% active. AID 1468; further: nearly all actives have a fitted effect of over 55% in size
# Target sequence (P10636 561-689 P618L limits assumed): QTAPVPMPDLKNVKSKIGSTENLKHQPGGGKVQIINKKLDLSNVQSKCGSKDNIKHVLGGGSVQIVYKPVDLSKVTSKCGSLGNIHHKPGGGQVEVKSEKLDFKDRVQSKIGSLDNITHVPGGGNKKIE
#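 Quantitative HTS format: compounds meet 15 uM recombinant K18 P301L tau and Alexa 594-tau tracer in 100 mM sodium acetate pH 7; 20 uM heparin triggers fibrillization at 37 C over 6 hr; FP gives the signal.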
# Tau ThT inhib: blocks human tau fibril formation measured by thioflavin T; P10636; recombinant tau K18 P301L (four-repeat tau fragment), heparin-induced fibrillization, ThT fluorescence; Potency, µM (top dose mostly 57.4 µM), inactives show at the highest dose activity, negative = inhibition, hits mostly inhibitors; 270,000 tested, 2.1% active; further: nearly all actives have a fitted effect of over 55% in size
#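 In this qHTS, human K18 P301L tau is incubated with compound and heparin for 6 hr at 37 C, and Thioflavin T fluorescence then reports fibril load.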
# * hit, by the source's call; u = inconclusive; x = no result given; ! = not active in a repeat; [ ] = dose if it differs, or a comment. Rows were chosen to be rich in hits. Some 6% of all compounds tested hit in one or more screens of this group. The call rests on the fitted dose curve; in most records, active means well fitted curve in the direction sought with a large enough effect; inconclusive means small, poorly fitted or top-dose-only effect, or another doubt; inactive means no such curve, though single readings can be large; an effect the other way counts as inactive or inconclusive. Unless noted, on the % scale 0 is the no-effect control and ±100 the full control effect; potency means the concentration at half of the fitted maximal effect.
SMILES,PLK1 PBD inh,VDR inhibitor,Tau fluor counter,Sfp inh,Tau fibril FP,Tau ThT inhib
COc1ccc2oc(=O)c(/C(N)=N/NC(=O)c3ccncc3)cc2c1,23.8µM*,-22.5%,x,-16.1%,x,x
COc1ccc(S(=O)(=O)N2CC=C(C(=O)Nc3ccc(NC(C)=O)cc3)CC2)cc1,-14.7%,-17.6%,-2.9%,10.5%,2.7%,0.8%
O=C(O)c1ccc2c(ccc3nn(-c4ccc(/C=C/c5ccc(-n6nc7ccc8cc(C(=O)O)ccc8c7n6)cc5[S+](=O)([O-])[O-])c([S+](=O)([O-])[O-])c4)nc32)c1,x,-20.2%,x,x,x,x
CCOc1ccc(-n2c(C)cc(/C=C3/C(=N)N4C(=NC3=O)SN=C4S(C)(=O)=O)c2C)cc1,18.9µM*,u,-21.8%,-25.3%,0.8%,u
COc1ccc(Nc2nc(-c3cc4cccc(OC)c4oc3=O)cs2)cc1,-8.3%,-19.6%,u,u,11.1%,u
O=C1C(=O)N(C2CCN(C(=O)c3cccc(Cl)c3)CC2)CCN1Cc1ccc(F)cc1,x,9.1%,-3.0%,x,1.5%,-1.9%
O=C1ON=C(c2ccc(Cl)cc2)/C1=C/c1ccc(O)cc1,0.474µM*,u,-21.5%,22.4µM*,3.2%,u
CCOC(=O)C1CCCCN1Cc1ccc(F)c(Br)c1 (centres undefined),-8.3%,-8.0%,-12.1%,63.1µM*,4.4%,-5.1%
Cc1ccc(NC(=O)COC(=O)C2CC2(Cl)Cl)cc1C (centres undefined),26.7µM*,0.7%,-7.9%,0.4%,0.2%,-5.5%
Fc1ccc(-[n+]2nc(Nc3ccccc3)sc2-c2c(Cl)cccc2Cl)cc1,-5.0%,-12.4%,x,u,x,x
CC(=O)c1cccc(OCC(O)CN2CCN(S(=O)(=O)c3c(F)cccc3F)CC2)c1 (centres undefined),18.9µM*,-26.4%,x,u,x,x
COc1ccc(/C=C/C(=O)Nc2ccc(NC(C)=O)cc2)cc1S(=O)(=O)N1CCOCC1,29.9µM*,-15.1%,-26.1%,9.5%,4.9%,x
Cc1ccc(CN2CCSCC2)c(C)c1,0.7%,-10.5%,9.3%,u,7.6%,3.8%
Cc1nc2cc(N=NC3=C(O)CCCC3=O)ccc2s1,-5.0%,-15.4%,-26.3%,-8.8%,-4.2%,15.8µM*
O=C(NNc1nc2cc3c(cc2s1)OCO3)c1ccc(F)cc1,-2.5%,7.5%,-14.0%,28.2µM*,-2.7%,-3.3%
CS(=O)(=O)c1ccc(N)c(SSc2cc(S(C)(=O)=O)ccc2N)c1,0.947µM*,25.1µM*,x,x,x,x
COc1ccc(NC(=O)CN(C)C(=O)CCc2ccccc2)cc1,-5.1%,14.8%,x,17.2%,x,x
COc1ccc(C(=O)N2CCCC(CCC(=O)NCc3ccc(F)c(F)c3)C2)o1 (centres undefined),u,u,-6.9%,56.2µM*,3.4%,-5.2%
O=C(CS(=O)c1ccc(C(F)(F)F)cc1[N+](=O)[O-])Oc1ccc(Cl)cc1 (centres undefined),13.4µM*,50.1µM*,u,-2.9%,u,22.4µM*
CC(C)c1ccc(S(=O)(=O)c2nnn3c2nc(N2CCCC2)c2sccc23)cc1,x,1.2%,-10.2%,x,-4.3%,-0.9%
COc1ccc(NS(=O)(=O)c2ccc3oc(SC)nc3c2)cc1,21.2µM*,0.1%,x,50.1µM*,x,x
Cc1ccccc1-c1ccc2ncnc(-n3ccnc3)c2c1,x,14.1µM*,x,10.8%,x,x
O=C(/C=C/Nc1ccccc1C(=O)O)c1cccs1,-3.7%,u,-21.1%,11.0%,-4.8%,u
Cc1ccc(CN2CCCn3nc(C(=O)NCc4ccc(OC(C)C)cc4)cc3C2=O)cc1,x,-6.7%,-2.3%,x,3.6%,-8.7%
Cc1ccc(OCCN2CCC2(C)C(=O)Nc2ccc3c(c2)OCCO3)cc1 (centres undefined),-3.4%,x,x,x,x,x
SMILES,PLK1 PBD inh,VDR inhibitor,Tau fluor counter,Sfp inh,Tau fibril FP,Tau ThT inhib
CC(=O)N1CCN(c2nc(-c3ccco3)c3c(c2C#N)CC(C)(C)SC3)CC1,-28.5%,-9.0%,-8.5%,44.7µM*,-8.5%,u
COCCN=c1scc(-c2cccs2)n1/N=C/c1ccc(O)c(O)c1O,7.52µM*,-28.6%,2.2%,7.08µM*,5.9%,5.5%
CCNC(=S)N(CCc1c(C)[nH]c2ccc(Cl)cc12)Cc1ccco1,-15.0%,23.9%,12.6µM*[quencher],21.4%,u,-17.0%
CCCCC(CC)Cn1c(Oc2ccccc2)nc2c1c(=O)n(C)c(=O)n2C (centres undefined),x,-7.0%,-11.2%,x,7.1%,u
CC(NC(=O)c1ccccc1F)c1nnc(SCC(=O)Nc2nnc(C3CC3)s2)n1C (centres undefined),1.9%,-10.0%,x,x,x,x
CC(=O)c1cccc(NC(=O)/C=C/c2ccc([N+](=O)[O-])s2)c1,-13.7%,u,u,11.0%,u,3.98µM*
O=C(Cc1ccc(NC(=O)C2CCN(C(=O)C3CCCC3)CC2)cc1)Nc1cccc(C(=O)N2CCCCC2)c1,3.0%,3.4%,x,x,x,x
Cc1ccc(-n2nc(-c3ccco3)cc2C(=O)O)c(C)c1,-27.0%,-25.7%,-8.2%,10µM*,-7.1%,u
Fc1cnc(Cl)nc1NC1CCCCC1,21.2µM*,u,x,16.3%,x,x
CCCCC(CC)Cn1c(O)c(/C=C2\C=NN=C2c2ccccc2)sc1=S (centres undefined),-8.4%,-8.5%,-0.3%,14.6%,17.8µM*,1.0%
Cc1cccc(NC(=O)CSc2nc3c(sc4ccccc43)c(=O)n2CCCC(=O)NC2CCCC2)c1,x,3.1%,-5.4%,x,-12.5%,19.7%
COc1cccc2c1C(=O)c1c(O)c3c(c(O)c1C2=O)CC(O)(C(=O)CO)CC3OC1CC(N(C)C)C(O)C(C)O1 (centres undefined),u,-3.3%,x,x,x,x
O=c1c2ncn([C@@H]3O[C@@H]4COP(=O)(O)O[C@H]4[C@H]3O)c2nc2[nH]c(-c3ccccc3)cn12,x,7.4%,x,22.3%,x,x
Cc1ccc2cc(CN(CC3CCCO3)C(=S)NCc3ccco3)c(=O)[nH]c2c1C (centres undefined),15µM*,-13.3%,-2.0%,31.6µM*,8.0%,-9.5%
CC(=O)/C=C\c1ccccc1OC(=O)c1cc2ccccc2oc1=O,-7.2%,-25.0%,x,-4.6%,x,x
O=C(C[n+]1ccc(C(=O)N/N=C/c2ccc(Br)cc2)cc1)c1ccccc1,-8.7%,-3.4%,u,-23.9%,-8.8%,12.6µM*
C=C1C(=O)OC2CC1C(OC(C)=O)CC(C)=CCCC(C)=CCC[C@@]2(C)O (some centres undefined),x,35.5µM*,-0.9%,-13.9%,-2.8%,u
CCCc1cc(=O)[nH]c(SCC(=O)N(C)CC(=O)Nc2ccccc2CC)n1,26.7µM*,u,7.0%,0.4%,3.3%,-8.4%
Cn1c(=O)n(CC(=O)O)c(=O)c2c1nc1n2CCCN1c1ccc(Cl)cc1,x,8.1%,-7.0%,x,4.4%,-2.9%
CCN(CC)S(=O)(=O)c1ccc(N2CCN(C)CC2)c(NC(=O)COc2ccc(F)cc2Cl)c1,3.4%,9.1%,x,x,x,x
COc1ccc2c(c1)c1c(c(=O)n(-c3ccccc3)c(=O)n1CC(=O)NCCC1=CCCCC1)n2C,x,0.2%,1.4%,x,-5.2%,10.8%
